Screens as filed in PubChem BioAssay.
An excerpt weighted towards active compounds, which were near 2.4% of everything screened.
GLP1R cytotox: cytotoxic in the GLP-1 receptor inverse agonist counter-screen. AID 624418. 410,000 tested, 0.13% active. Potency, µM (series often up to 38.3 µM), inactives show at the highest dose activity change, negative = inhibition, usual class: inhibitors. HEK293 cAMP-luciferase reporter cells, luminescence, 24 h;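 further: loss of luciferase light is scored as toxicity; potency means the concentration at half of the fitted maximal effect; on the % scale 0 is the no-effect control and ±100 the full control effect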
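A 23 nL compound transfer followed 12 hours of cell culture at 37 deg C; exposure then lasted 24 hr. Luciferase assay detection reagent was dispensed and plates read for luminescence after a 12 min room-temperature wait.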
GLP-1R inv ag: inverse agonists of human GLP-1 receptor; HEK293 GLP-1R CRE-luciferase, luminescence, 24 h; GLP-1R form is constitutively active; Potency, µM (highest dose often 38.3 µM), without a hit: at the highest dose activity change, negative = inhibition, hits mostly inhibitors; 410,000 tested, 1.6% active; AID 624417; further: potency means the concentration at half of the fitted maximal effect; on the % scale 0 is the no-effect control and ±100 the full control effect; nearly all actives have a fitted effect of over 55% in size
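Seeding at 200 cells/uL, 12 h culture, 24 hr compound treatment, then luciferase reagent and a luminescence read; cells are HEK293 stably expressing a constitutively active GLP-1R plus cAMP-responsive luciferase.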
PTHR1 ag: agonists of human PTHR1 parathyroid hormone receptor. Q03431. HEK293 GP2 PTHR1 cells, GloSensor cAMP luminescence, 1 h. Potency, µM (series often up to 115 µM), for the others: top-dose activation, actives largely listed as activators. 410,000 tested, 0.075% active. AID 743266; further: potency means the concentration at half of the fitted maximal effect; nearly all actives have a fitted effect of over 55% in size
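HEK-293-derived GP2 cells expressing PTHR1 and a GloSensor cAMP reporter, 3,000/well, plated overnight, given luciferin plus IBMX (each 0.5 mM as added) for 1 h at 37 °C, then compound for 1 h at 37 °C. Luminescence was read after 15 min at room temperature.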
TRHR ag: activates the human TRH receptor; 360,000 tested, 0.18% active; P34981; AID 493084; activation, % at 2 µM; TRHR cells, calcium flux fluo-8, FDSS agonist mode; in the data active means activation above about 30%; further: 0% is about no effect
Target sequence (P34981 whole entry, looked up): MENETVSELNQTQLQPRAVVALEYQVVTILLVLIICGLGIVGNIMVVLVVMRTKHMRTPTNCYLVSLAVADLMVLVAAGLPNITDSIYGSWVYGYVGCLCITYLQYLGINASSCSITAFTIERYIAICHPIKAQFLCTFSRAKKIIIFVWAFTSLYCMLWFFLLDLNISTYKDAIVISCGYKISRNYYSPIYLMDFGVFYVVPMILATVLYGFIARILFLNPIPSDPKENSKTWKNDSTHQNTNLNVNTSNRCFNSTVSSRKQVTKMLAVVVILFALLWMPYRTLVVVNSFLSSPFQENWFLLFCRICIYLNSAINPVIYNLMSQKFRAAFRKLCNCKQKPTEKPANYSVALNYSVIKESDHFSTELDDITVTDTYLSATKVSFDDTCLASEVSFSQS
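TRHR-expressing cells loaded with fluo-8 calcium dye; 23 nL library compound pin-transferred, kinetic FDSS fluorescence (Ex 480/Em 530) recorded about 180 s for agonist-induced calcium release, before a 10 nM TRH EC20 addition for potentiator mode.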
GLP-1R agonist: agonists of human GLP-1 receptor | AID 624172 | P43220 | 380,000 tested, 0.007% active | Potency, µM (series often up to 45.6 µM), without a hit: at the highest dose activation, hits mostly activators | HEK293 GLP-1R CRE-luciferase, luminescence, 4-6 h; cells express a hypersensitive GLP-1R form; further: potency means the concentration at half of the fitted maximal effect; % of control where 0% means no effect
TRHR enhancer: TRH receptor (human) allosteric enhancement; P34981; TRHR cells, fluo-8 calcium fluorescence, EC20 TRH enhancement; enhancement, % at 2 µM; 360,000 tested, 0.66% active; in the data active means enhancement above about 30%; further: 0% is about no effect
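TRHR-expressing cells loaded with fluo-8 calcium dye were read kinetically (ex 480/em 530) during compound addition, then stimulated with an EC20 of TRH (10 nM final). Enhancement of the Gq-mediated intracellular calcium response was scored.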
The depositor's hits bear a star; i = inactive; u = inconclusive; x = not tested or not shown; [ ] = dose if it differs, or a comment. Unless noted, the call rests on the fitted dose curve; in most records, active means well fitted curve in the direction sought with a large enough effect; inconclusive means small, poorly fitted or top-dose-only effect, or another doubt; inactive means no such curve, though single readings can be large; an effect the other way counts as inactive or inconclusive.

SMILES	GLP1R cytotox	GLP-1R inv ag	PTHR1 ag	TRHR ag	GLP-1R agonist	TRHR enhancer
O=[N+]([O-])c1ccc(N/N=C2\CC3CC=CC23)cc1 (configuration not stated)	u	1.3µM*	-94%	0	11%	-8
CCOc1ccc2oc(C(=O)N3CCN(c4ccccc4OCC)CC3)c(C)c2c1	-6%	11µM*	i	0	1%	-5
CCOc1ccc(C(C(=O)NC2CCCC2)N(CCCO)C(=O)c2ccc(-c3ccccc3)[nH]2)cc1 (configuration not stated)	5%	13µM*	-19%	-1	-6%	-7
O=C(COC(=O)C1=COCCO1)Nc1ncc(C(F)(F)F)cc1Cl	4%	-4%	i	1	7%	1
COc1cc(C(C[N+](=O)[O-])c2c(N)n(C)c(=O)n(C)c2=O)ccc1O (configuration not stated)	-4%	-20%	-41%	0	-3%	4
CC(Oc1ccc(Cl)cc1C(N)=O)C(=O)N1CCc2ccccc21 (configuration not stated)	-1%	-18%	-1%	x	0%	x
Cc1ccccc1OCC(=O)N1N=C(C(F)(F)F)CC1(O)C(C)(C)C (configuration not stated)	u	8.9µM*	i	0	-19%	1
CCN(CC)CCNC(=O)CCc1c(C)nc2c(c(C)nn2-c2ccc(C)cc2)c1C	u	1.6µM*	-40%	-1	0%	30*
CC(C)(C)c1ccc(OCCn2cc(C(=O)c3ccco3)c3ccccc32)cc1	-21%	7.9µM*	3%	1	x	-10
CCN(CC)CC(=O)NC12CC3CC(CC(C3)C1)C2	1%	-6%	i	1	2%	-1
COc1ccccc1C(=O)COC(=O)C(CCSC)NC(=O)COc1ccccc1 (configuration not stated)	6%	3%	i	0	4%	30*
CCOC(=O)C1=C(CNCCc2ccc(Cl)cc2)NC(=O)NC1c1cccc([N+](=O)[O-])c1 (configuration not stated)	-7%	10µM*	-11%	0	11%	3
CC(C)NC(=O)C1CCCN(S(=O)(=O)c2cccc3nonc23)C1 (configuration not stated)	-1%	16%	i	0	9%	2
O=C(NCC(=O)N(c1ccccc1F)C(C(=O)NC1CCCC1)c1ccncc1)c1ccco1 (configuration not stated)	-7%	u	i	0	2%	19
CC(=O)c1cn(CC(=O)NCc2ccc3c(c2)OCO3)c2ccccc12	-11%	-3%	-84%[57.5 µM]	0	0%	-11
O=c1ccnc2n1COCS2	2%	5%	i	0	-1%	-7
Cc1nn(-c2ccccc2)c2nc(C3CC3)cc(C(=O)Nc3cccc(F)c3)c12	-22%	5.6µM*	-15%	2	x	-6
c1ccc2c(OCCCCN3CCCC3)cccc2c1	17%	-15%	5%	0	-5%	-2
CCCCCCC(=O)Nc1nc(C)c(-c2csc(Nc3cc(OC)ccc3OC)n2)s1	-2%	54%	u	0	-5%	4
CCC(=O)c1ccc(OCC(=O)N2CCN(c3ccccn3)CC2)cc1	12%	10%	-9%	-1	-2%	-3
CC(=O)Oc1ccc2c(c1)Oc1cc(OC(C)=O)ccc1C21OC(=O)c2ccccc21	i	3%	-21%	106*	2%	-20
COc1cc(N2CCCC2)c(OC)cc1/C=C1/NC(=S)NC1=O	42%	26%	-14%	71*	15%	6
C#CCSc1nc(=O)c2cccnc2n1-c1ccc(C)cc1	-5%	78%	i	-1	27%	0
O=S(=O)(/C=C/c1ccccc1)Nc1ccc(F)cc1	17%	-7%	-15%	1	6%	31*
Cc1cc(C(=O)CSc2nc3ccccc3[nH]2)c(C)n1CC1CCCO1 (configuration not stated)	-31%	4µM*	-37%	-1	-4%	1
SMILES	GLP1R cytotox	GLP-1R inv ag	PTHR1 ag	TRHR ag	GLP-1R agonist	TRHR enhancer
C=CCN(C(=O)c1csnn1)C(C(=O)NC1CCCC1)c1c(F)cccc1Cl (configuration not stated)	-2%	4%	-7%	0	1%	14
Cc1cc(C(=O)N/N=C/c2ccc(OCc3ccccc3)cc2)c(C)o1	-21%	11µM*	-12%	0	15%	-2
CCC(C)NC(=O)Cn1c(=O)n(CCCC(=O)NCc2ccccc2Cl)c(=O)c2ccccc21 (configuration not stated)	-11%	8%	-1%	-1	10%	2
CN(C)CCCC1Sc2ccccc2Sc2ccccc21 (configuration not stated)	u	u	i	x	1%	x
CCOC(=O)c1c(C)[nH]c(C)c1S(=O)(=O)N1CCCC(C(=O)NCc2ccc(Cl)cc2)C1 (configuration not stated)	-7%	-18%	i	0	x	16
COc1ccc(-c2n[nH]c(=S)n2CC(C)C)cc1	-18%	-4%	0%	1	-10%	3
CNC(=S)N=Nc1c(O)[nH]c2ccccc12	11µM*	-3%	i	0	2%	3
CCCCC(=O)NC(=S)Nc1cc(C(=O)O)ccc1OC	-7%	0%	i	0	1%	2
Cc1ccc(NC(=S)NCc2ccccc2)cc1S(=O)(=O)N1CCCCC1	-22%	11µM*	-44%	-1	2%	-4
O=C(/C=C1\C(=O)Nc2ccccc21)/C=C1\C(=O)Nc2ccccc21	-7%	6%	-94%	1	0%	4
CC(C)(CC(=O)NCc1ccc(Cl)cc1Cl)CC1=NS(=O)(=O)c2ccccc2N1	u	8.9µM*	-39%	0	-3%	-3
N/C(Cc1cccc2ccccc12)=N\OC(=O)c1ccccc1F	17%	20%	-22%	0	10%	9
CC1NC(=O)c2cc3ccccc3cc2-n2c1nc1cc(Cl)ccc1c2=O (configuration not stated)	4%	7%	-24%	x	10%	x
Cc1cc(C)c(C)c(S(=O)(=O)N2CCC(C(=O)N3CCN(c4ccc(F)cc4)CC3)CC2)c1C	0%	5µM*	-3%	x	9%	x
CCC1=NC(c2ccc(OC)cc2)N(O)C1(C)C (configuration not stated)	5%	19%	0%[57.5 µM]	0	0%	-5
Cc1ccc(S(=O)(=O)c2nc(Nc3nccs3)sc2Cl)cc1	-23%	u	-6%[57.5 µM]	1	0%	30*
CC(C)CCNC(=O)NC(=O)Cn1cc(C(F)(F)F)ccc1=O	x	x	x	0	x	5
